Assay outcomes: PubChem, National Center for Advancing Translational Sciences (NCATS)
An excerpt weighted towards active compounds, which were near 2.7% of everything screened.
ATXN viability: cell viability loss in ATXN counter-screen | S2 cells (HEK-293 line with an ATXN2-luciferase reporter) viability, CellTiter-Fluor protease fluorescence, 24 h | Potency, µM (top dose mostly 56.7 µM), usual class: cytotoxic | 400,000 tested, 0.49% active; note: nearly all actives have a fitted effect of over 40% in size
ALOX12 inh: ALOX12 (human) lipoxygenase inhibition; AID 1671190; Potency, µM (top dose mostly 108 µM), without a hit: at the highest dose activity change, negative = inhibition, actives largely listed as inhibitors; purified 12hLO, xylenol orange hydroperoxide absorbance; 580,000 tested, 1.1% active; note: % is set by controls: 0 for no effect and ±100 for the full control effect
Target sequence (P18054 whole entry, looked up): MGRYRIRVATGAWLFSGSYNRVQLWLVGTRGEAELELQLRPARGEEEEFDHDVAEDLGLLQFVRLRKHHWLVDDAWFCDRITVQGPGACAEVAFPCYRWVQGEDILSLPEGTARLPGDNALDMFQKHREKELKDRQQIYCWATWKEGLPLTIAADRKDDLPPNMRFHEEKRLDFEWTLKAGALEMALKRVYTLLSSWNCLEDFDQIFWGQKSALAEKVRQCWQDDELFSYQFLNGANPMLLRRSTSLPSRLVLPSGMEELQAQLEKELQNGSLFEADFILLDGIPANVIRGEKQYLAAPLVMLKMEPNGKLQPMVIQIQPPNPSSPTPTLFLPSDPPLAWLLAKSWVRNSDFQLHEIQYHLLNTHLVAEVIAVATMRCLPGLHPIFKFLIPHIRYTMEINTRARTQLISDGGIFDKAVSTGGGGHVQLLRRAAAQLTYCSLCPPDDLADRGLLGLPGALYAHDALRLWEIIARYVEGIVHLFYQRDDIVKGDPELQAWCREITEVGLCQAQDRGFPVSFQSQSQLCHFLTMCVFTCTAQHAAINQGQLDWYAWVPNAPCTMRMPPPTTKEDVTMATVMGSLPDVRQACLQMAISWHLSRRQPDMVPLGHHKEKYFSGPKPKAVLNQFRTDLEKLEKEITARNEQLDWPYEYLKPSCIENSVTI
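Hydroperoxide product was detected by ferrous iron/xylenol orange as the 573 to 405 nm absorbance ratio. Arachidonic acid at 40 uM (final) was turned over for 30 min at room temperature by 150 nM human 12hLO, pH 7.0 Hepes buffer, after 15 min compound preincubation.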
HepG2 tox: counter-screen for TGF-b inhibitors: cytotoxicity in HepG2 cells. Potency, µM (titrated, usually from 46.1 µM), inactives show top-dose activity change, negative = cytotoxicity, actives largely listed as cytotoxic. HepG2 CAGA-GFP viability, ATP luminescence, 18 h. 410,000 tested, 0.76% active
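CellTiter-Glo luminescence gave cytotoxicity after 18 hours at 37 degrees C. The cells were HepG2 CAGA-GFP in 1% FBS DMEM, stimulated with 500 pg/mL TGF-beta after compound addition. %Activity was normalised to no-cell wells (complete cell-killing) and DMSO (no toxicity), and curves were fitted and classified.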
TGFb inhibitor: inhibitors of TGF-b signaling | HepG2 CAGA-GFP TGF-b/SMAD3 reporter, GFP fluorescence, 18 h; TGF-beta stimulated, 500 pg/mL final | Potency, µM (titrated, usually from 46.1 µM), for the others: at the top dose activity, negative = inhibition, usual class: inhibitors | 410,000 tested, 1.2% active | AID 588855; note: % is set by controls: 0 for no effect and ±100 for the full control effect; nearly all actives have a fitted effect of over 65% in size
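Per well, imaged GFP fluorescence of HEPG2 CAGA-GFP cells gives the signal; cells get compound, then TGF-beta (500 pg/mL final), 18 h at 37 degrees C; %Activity versus -TGF-beta and +DMSO controls.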
ATXN2 expr inh: reduces ATXN2 reporter expression in HEK-293 cells. HEK-293 ATXN2-luciferase reporter, luminescence, 24 h. Potency, µM (highest dose often 57 µM), inactives show top-dose activity change, negative = inhibition, most hits filed as inhibitors. 360,000 tested, 0.72% active; note: % is set by controls: 0 for no effect and ±100 for the full control effect; nearly all actives have a fitted effect of over 55% in size
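qHTS (up to 57 uM final) was run with 24 h compound exposure of reporter cells at 37 °C. Each well was multiplexed: SteadyGlo luminescence measured ATXN2-luciferase expression after a fluorogenic Gly-Phe-AFC viability readout (25 uM final).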
Active calls of the source: *; i = inactive; ? = inconclusive; . = no result given; [ ] = remark or other dose. Calls come from the whole dose curve; as a rule, active = well fitted curve in the direction sought with a large enough effect; inconclusive = small, poorly fitted or top-dose-only effect, or another doubt; inactive = no such curve, though single readings can be large; an effect the other way counts as inactive or inconclusive. Potency is the fitted concentration of half-maximal effect.

SMILES	ATXN viability	ALOX12 inh	HepG2 tox	TGFb inhibitor	ATXN2 expr inh
CC(C)n1c(CSCc2ccc(Cl)cc2Cl)n[nH]c1=S	i	45µM*	-35%	?	-4%
O=C(COc1ccc(-c2ccccc2)cc1)N/N=C/c1cc(O)ccc1Br	?	0%	-63%	13µM*	-6%
COc1ccc(NC(=O)c2cccc3c(-c4cnn(C)c4)coc23)cc1	i	?	-20%	19%	-17%
O=C1CSC(=S)N1/N=C/c1c(F)cccc1F	i	28µM*	0%	5%	0%
CC1(C)CC(NC(=O)COc2ccc(Cl)cc2Cl)CC(C)(C)N1	i	-2%	-2%	10%	-9%
CC1CC(=O)Nc2cc(S(=O)(=O)NCc3ccccn3)ccc2S1 (configuration not stated)	.	0%	.	.	.
COc1ccc(OCCN2CCC(C(=O)NC(c3ccc(Cl)cc3)c3cccnc3)CC2)cc1 (configuration not stated)	i	-6%	-34%	31%	-21%
COC(=O)C1=C(C)N(Cc2ccccc2)C(=S)N[C@H]1c1cccc(C(F)(F)F)c1	?	?	-2%	?	-30%
CCc1ccc(CNc2ccc(N3CCN(C(C)=O)CC3)cc2)cc1	i	32µM*	-17%	?	-12%
Cc1ccccc1NC(=O)CC1C(=O)Nc2nc(-c3ccccc3)nn21 (configuration not stated)	.	13%	.	.	.
Cc1nc(-c2ccccc2)sc1C(=O)Nc1ccc(C(C)C)cc1	.	15%	.	.	.
Cc1nnc(Sc2nc3ccccc3o2)c2ccccc12	i	?	-68%	13µM*	2%
CCOc1cc(-c2ccc(C)cc2)nc2ccc(C(=O)N3CCCC3)cc12	.	0%	.	.	.
CN(C)/C=C/C(=O)c1ccc(Cl)cc1	i	16µM*	-25%	5%	13%
CC(C)(C)C1C/C(=C/c2ccccn2)C(=O)/C(=C/c2ccccn2)C1 (configuration not stated)	1.8µM*	.	-24%	0.89µM*	1.4µM*
CCOc1ccccc1CN1CCC2(CCN([S+](=O)([O-])c3cccs3)CC2)Oc2ccccc21	.	-12%	.	.	.
O=c1c2ccccc2sn1-c1ccccc1F	20µM*	?	-87%	?	?
COc1cc(NC(=S)NCc2cccnc2)cc(OC)c1OC	i	-1%	-5%	3%	5%
O=Cc1c[nH]c2cc(OCc3ccccc3)ccc12	.	-17%	.	.	.
COc1ccc(Nc2nc(-c3ccc(F)cc3F)cs2)cc1	.	16µM*	.	.	.
O=C(CC1CCCCN(Cc2ccccc2)C1=O)N1CCc2ccccc2C1 (configuration not stated)	.	28%	.	.	.
O=C(/C=C/c1ccccc1)NC(NC(=S)Nc1cc(Cl)ccc1Cl)C(Cl)(Cl)Cl (configuration not stated)	?	4%	-7%	2.2µM*	?
Cc1cc(N2C(=O)C(O)=C(C(=O)c3ccco3)C2c2cccc(Cl)c2)no1 (configuration not stated)	i	?	-23%	9%	.
O=[N+]([O-])c1ccc2ncnc(N3CCN(Cc4ccc5c(c4)OCO5)CC3)c2c1	?	-4%	-17%	-4%	.
CC1(C)Cc2c(c(N3CCOCC3)nc3snc(N)c23)CO1	?	68%	-47%	10µM*	-16%
SMILES	ATXN viability	ALOX12 inh	HepG2 tox	TGFb inhibitor	ATXN2 expr inh
O=CC1=C(c2ccccc2)Oc2ccccc2O1	22µM*	-13%	-94%	?	?
CCOC(=O)c1ccc(N2C(=O)c3n[nH]c(-c4cccs4)c3C2c2cccc(OC)c2)cc1 (configuration not stated)	?	-9%	-51%	1.8µM*	?
Cc1ccc(-c2cnc(-c3ccc(Br)cc3)o2)cc1	.	22%	.	.	.
Cc1ccc(C)c(NC(=O)c2nc(S(=O)(=O)Cc3ccc(F)cc3)ncc2Cl)c1	.	7%	3.5µM*	3.5µM*	.
c1csc(CN2Cc3[nH]cnc3C[C@H]2c2nc(-c3ccc4c(c3)OCO4)no2)c1	.	68%[176 µM]	.	.	.
c1coc(-c2cc3nc(NC4CCCCC4)ccn3n2)c1	?	45µM*	5%	-19%	57%
CCCOc1ccc(C(=O)NNC(=S)NC(=O)CC)cc1	.	?	-10%	-23%	28µM*
CC(=O)NC1(C)CCCN(Cc2cccc(-c3ccccc3)c2)C1 (configuration not stated)	.	4%[176 µM]	.	.	.
O=C(NCCO)c1cccc(-c2cnc3c(Nc4cccc(OC(F)(F)C(F)F)c4)nccn23)c1	32µM*	?	-58%	?	?
CC(C)(C)c1ccc(S(=O)(=O)/N=C2\C=C(NS(=O)(=O)c3ccccc3)C(=O)c3ccccc32)cc1	?	25µM*	-51%	?	-17%
CCCNC(=O)NC(C)(C)C(=O)O	.	-14%	.	.	.
c1ccc(-c2nc(-c3ccccn3)no2)cc1	i	2%	10µM*	3%	4.5µM*
COc1ccc2cc(C(=O)NCc3ccccc3CN3CCCC3)c(C)nc2c1	.	-1%	.	.	.
CC(C)N(C(=O)CSc1cn(CC(=O)N2CCCCCC2)c2ccccc12)C(C)C	.	-22%	-24%	13µM*	.
COc1ccc(Br)c(C(=O)Oc2ccccc2OC)c1	.	11%	.	.	.
O/N=C1\CCOc2ccccc21	.	-13%	.	.	.
CCCn1cc(C(=O)N2CCC(n3cccc3)CC2)c2ccccc21	.	-1%	.	.	.
O=C(O)CN1C(=O)/C(=C\c2cccc(OCc3ccc(F)cc3)c2)SC1=S	i	50µM*	-20%	0%	10%
CCOC(=O)CSC1=NC(=O)/C(=C/c2ccc(OC)cc2)S1	7.9µM*	.	-41%	?	7.1µM*
Oc1[nH]c2ccc(Br)cc2c1N=NC(=S)N1CCOCC1	?	40µM*	-30%	?	0.71µM*
Cc1ccc(NC(=S)NC(NC(=O)c2ccccc2C)C(Cl)(Cl)Cl)c(C)c1 (configuration not stated)	i	35µM*	-31%	22µM*	1%
O=c1[nH]c2ccccc2cc1-c1nnn(-c2ccc(F)cc2)n1	i	?	7%	-6%	39%
CCCOc1cccc(C2C(C(=O)c3ccc(C)o3)=C(O)C(=O)N2c2nc(C)c(C(C)=O)s2)c1 (configuration not stated)	i	1.3µM*	-2%	14%	-2%
